Laboratory results reported in PubChem BioAssay AID1159580 (chemical genetic matrix, 2015).
The whole screen tested about 5,500 compounds, of which about 2,000 (36%) were called active. Roughly 18% stayed inconclusive and do not appear here. Cut-off read from the data, not from the text of the source: active = normalized growth mostly below about 0.91 (no sharp cut-off); inconclusive = no clear call, values can overlap the other calls; inactive = mostly above about 0.92. The list shows a part of the results.

Experiment: chemical genetic growth profiling, strain panel (AID 1159580);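 note: tested at 20 µM; growth read once vehicle control cultures reached saturation at 30 °C; 1 = growth at the plate median or of vehicle wells; lower values mean less growth of the strain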
Details: S. cerevisiae deletion strains, growth OD
[1] = locus YAR019C, strain CDC15, hits give low values
[2] = locus YBL105C, strain PKC1, hits give low values
[3] = locus YBR135W, strain CKS1, hits give low values
[4] = locus YBR136W, strain MEC1, hits give low values
[5] = locus YBR160W, strain CDC28, hits give low values
[6] = locus YDL017W, strain CDC7, hits give low values
[7] = locus YDL028C, strain MPS1, hits give low values
[8] = locus YDL101C, strain DUN1, hits give low values
[9] = locus YDL108W, strain KIN28, hits give low values
[10] = locus YDL132W, strain cdc53, hits give low values
[11] = locus YDL214C, strain PRR2, hits give low values
[12] = locus YDR052C, strain DBF4, hits give low values
[13] = locus YDR054C, strain cdc34, hits give low values
[14] = locus YDR226W, strain ADK1, hits give low values
[15] = locus YDR477W, strain SNF1, hits give low values
[16] = locus YER123W, strain YCK3, hits give low values
[17] = locus YER133W, strain GLC7, hits give low values
[18] = locus YFL009W, strain cdc4, hits give low values
[19] = locus YFL029C, strain CAK1, hits give low values
[20] = locus YFR003C, strain YPI1, hits give low values
[21] = locus YFR019W, strain FAB1, hits give low values
[22] = locus YFR028C, strain CDC14, hits give low values
[23] = locus YGR040W, strain KSS1, hits give low values
[24] = locus YGR052W, strain FMP48, hits give low values
[25] = locus YGR092W, strain DBF2, hits give low values
[26] = locus YHR079C, strain IRE1, hits give low values
[27] = locus YHR082C, strain KSP1, hits give low values
[28] = locus YHR205W, strain SCH9, hits give low values
[29] = locus YIL147C, strain SLN1, hits give low values
[30] = locus YJL095W, strain BCK1, hits give low values
[31] = locus YJL128C, strain PBS2, hits give low values
[32] = locus YJL157C, strain FAR1, hits give low values
[33] = locus YJR016C, strain ILV3, hits give low values
[34] = locus YJR066W, strain TOR1 (second series), hits give low values
[35] = locus YJR066W, strain TOR1, hits give low values
[36] = locus YKL048C, strain ELM1, hits give low values
[37] = locus YKL067W, strain YNK1, hits give low values
[38] = locus YKL101W, strain HSL1, hits give low values
[39] = locus YKL193C, strain SDS22, hits give low values
[40] = locus YKL203C, strain TOR2, hits give low values
[41] = locus YLR113W, strain HOG1, hits give low values
[42] = locus YLR133W, strain CKI1, hits give low values
[43] = locus YLR403W, strain SFP1, hits give low values
[44] = locus YML070W, strain DAK1, hits give low values
[45] = locus YMR001C, strain CDC5, hits give low values
[46] = locus YMR205C, strain PFK2 (second series), hits give low values
[47] = locus YMR277W, strain FCP1, hits give low values
[48] = locus YNL006W, strain LST8, hits give low values
[49] = locus YNL020C, strain ARK1, hits give low values
[50] = locus YNL161W, strain CBK1, hits give low values
[51] = locus YNL183C, strain NPR1, hits give low values
[52] = locus YNL207W, strain RIO2, hits give low values
[53] = locus YNL222W, strain SSU72, hits give low values
[54] = locus YNL307C, strain MCK1 (second series), hits give low values
[55] = locus YOL078W, strain AVO1, hits give low values
[56] = locus YOL136C, strain PFK27, hits give low values
[57] = locus YOR061W, strain CKA2, hits give low values
[58] = locus YOR119C, strain RIO1, hits give low values
[59] = locus YOR231W, strain MKK1, hits give low values
[60] = locus YOR329C, strain SCD5, hits give low values
[61] = locus YPL031C, strain PHO85, hits give low values
[62] = locus YPL153C, strain RAD53, hits give low values
[63] = locus YPL204W, strain HRR25, hits give low values
[64] = locus YPL209C, strain IPL1, hits give low values
[65] = locus YPL256C, strain CLN2, hits give low values
[66] = locus YPR025C, strain CCL1, hits give low values
[67] = locus YPR106W, strain ISR1, hits give low values
[68] = locus YPR111W, strain DBF20, hits give low values
[69] = strain NNK1, hits give low values
[70] = strain TSCII, hits give low values
[71] = locus YHR030C, strain SLT2, hits give low values

Measured: normalized growth

CC(C)(C)c1csc(NNC(=O)c2ccc(Cl)cc2)n1
active: [41] 0.756 | [65] 0.769
inactive: [1] 0.978 | [2] 0.979 | [3] 0.954 | [4] 0.981 | [5] 0.966 | [6] 0.978 | [7] 0.98 | [8] 0.968 | [9] 0.974 | [10] 0.968 | [11] 0.884 | [12] 0.984 | [13] 0.958 | [14] 0.975 | [15] 0.925 | [16] 0.795 | [17] 0.913 | [18] 0.966 | [19] 0.963 | [20] 0.982 | [21] 0.92 | [22] 0.96 | [23] 0.883 | [24] 0.923 | [25] 0.871 | [26] 0.891 | [27] 0.911 | [28] 0.882 | [29] 0.984 | [30] 0.863 | [31] 0.921 | [32] 0.885 | [33] 0.964 | [34] 0.946 | [35] 0.904 | [36] 0.892 | [37] 0.885 | [38] 0.829 | [39] 0.967 | [40] 0.958 | [42] 0.872 | [43] 0.861 | [44] 0.814 | [45] 0.974 | [46] 0.872 | [47] 0.975 | [48] 0.982 | [49] 0.884 | [50] 0.969 | [51] 0.837 | [52] 0.96 | [53] 0.963 | [54] 0.899 | [55] 0.962 | [56] 0.868 | [57] 0.899 | [58] 0.967 | [59] 0.812 | [60] 0.97 | [61] 0.912 | [62] 0.895 | [63] 0.914 | [64] 0.966 | [66] 0.964 | [67] 0.954 | [68] 0.949 | [69] 0.957 | [70] 0.969

CC(C)(C)c1csc(NC(=O)c2ccc(Cl)cc2Cl)n1
active: [41] 0.716 | [65] 0.843
inactive: [1] 0.974 | [2] 0.976 | [3] 0.981 | [4] 0.971 | [5] 0.983 | [6] 0.973 | [7] 0.978 | [8] 0.962 | [9] 0.98 | [10] 0.978 | [11] 0.919 | [12] 0.991 | [13] 0.961 | [14] 0.97 | [15] 0.963 | [16] 0.95 | [17] 0.94 | [18] 0.966 | [19] 0.973 | [20] 0.964 | [21] 0.972 | [22] 0.975 | [23] 0.954 | [24] 0.938 | [25] 0.93 | [71] 0.867 | [26] 0.819 | [27] 0.98 | [28] 0.805 | [29] 0.973 | [30] 0.785 | [31] 0.864 | [32] 0.964 | [33] 0.978 | [34] 0.976 | [35] 0.993 | [36] 0.938 | [37] 0.939 | [38] 0.901 | [39] 0.958 | [40] 1.01 | [42] 0.968 | [43] 0.913 | [44] 0.9 | [45] 0.972 | [46] 0.931 | [47] 0.97 | [48] 0.98 | [49] 0.943 | [50] 0.974 | [51] 0.953 | [52] 0.967 | [53] 0.961 | [54] 0.91 | [55] 0.969 | [56] 0.917 | [57] 0.956 | [58] 1.01 | [59] 0.898 | [60] 0.975 | [61] 0.948 | [62] 0.946 | [63] 0.966 | [64] 0.982 | [66] 0.977 | [67] 0.958 | [68] 0.946 | [69] 0.938 | [70] 0.972

CC(C)(C)OC(=O)NC1CCN(C(=O)c2ccc(Cl)cc2Cl)CC1
inactive: locus YAL013W, strain DEP1, hits give low values 1 | locus YBR229C, strain ROT2, hits give low values 0.993 | locus YCL061C, strain MRC1, hits give low values 1.01 | [8] 0.995 | locus YDL134C, strain PPH21, hits give low values 0.999 | locus YDR150W, strain NUM1, hits give low values 0.95 | locus YEL061C, strain CIN8, hits give low values 1 | locus YGR078C, strain PAC10, hits give low values 1 | locus YGR229C, strain SMI1, hits give low values 1.01 | [71] 1.11 | locus YHR087W, strain rtc3, hits give low values 0.996 | locus YJL187C, strain SWE1, hits give low values 1.01 | locus YJR043C, strain POL32, hits give low values 0.997 | locus YJR075W, strain HOC1, hits give low values 0.999 | locus YKL190W, strain CNB1, hits give low values 1.01 | locus YLR039C, strain RIC1, hits give low values 1.02 | locus YLR058C, strain SHM2 (second series), hits give low values 1 | locus YLR085C, strain ARP6, hits give low values 1.03 | locus YLR262C, strain YPT6, hits give low values 1.09 | locus YML094W, strain GIM5, hits give low values 1.04 | locus YMR219W, strain ESC1, hits give low values 0.996 | locus YMR263W, strain SAP30, hits give low values 0.989 | locus YMR307W, strain GAS1, hits give low values 0.824 | locus YNL128W, strain TEP1, hits give low values 1.01 | locus YNL153C, strain GIM3, hits give low values 1 | locus YNL298W, strain CLA4 (second series), hits give low values 1.01 | locus YNL322C, strain KRE1, hits give low values 0.995 | locus YNR030W, strain Alg12, hits give low values 1.02 | locus YPL055C, strain LGE1, hits give low values 1.08 | locus YPL241C, strain CIN2, hits give low values 1.01 | locus YPR135W, strain CTF4, hits give low values 1
